Among the data in the supplement of paper PMC8540655 are larval motility values, retold here.

A number with no mark means an inactive call.

The test system of the assay is Aedes aegypti larvae. Put plainly: larval motility relative to same well at 0 h (fraction); higher = more motile (less active compound), active = 0.4 or less. To be noted: 10 µM. A digest of the protocol:
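Relative motility is the score of a well divided by its own score at the first recording. Movies were made with INVAPP at 0, 2 and 24 h, each having 200 frames at 100 ms intervals. Larvae of Aedes aegypti, from 18–24 h hatches in pond salt solution with yeast at 25 °C, sat at about 10 per well (100 µL) in 96-well plates with compounds at 10 µM and 1% v/v DMSO. Solvent and larvicide control wells were included on every plate, and values are medians of three independent larval batches.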

Regarding `NCc1ccc(S(N)(=O)=O)cc1`, the larval motility runs as follows: (2 h) 0.675; (24 h) 0.66.

Regarding `CCOC(=O)Nc1cc(NC(C)CC(C)CN(CC)CC)c2nc(-c3ccccc3)c(-c3ccccc3)nc2n1` (stereo not given), the larval motility is, setting by setting: (2 h) 0.848; (24 h) 1.04.

For the molecule `O=C(O)[C@H]1C2CCC(CC2)[C@@H]1Nc1nc(-c2c[nH]c3ncc(F)cc23)ncc1F`, the larval motility is, setting by setting: (2 h) 0.877; (24 h) 1.17.

In the case of `C=C[C@]1(C)C[C@@H](OC(=O)CS[C@@H]2C[C@H]3CC[C@@H](C2)N3C)[C@]2(C)[C@H](C)CC[C@]3(CCC(=O)[C@H]32)[C@@H](C)[C@@H]1O`, the larval motility (2 h) is 0.606 and the larval motility (24 h) is 0.545.

Regarding `CCCCCCCc1[nH]c2ccccc2c(=O)c1O`, the larval motility was 0.74 (2 h) and 0.565 (24 h).

On to `O=C(O)c1ccc(-c2ccc(O[C@H]3O[C@H](CO)[C@@H](O)[C@H](O)[C@@H]3O)cc2)cc1`, for which the larval motility reads like this: (2 h) 0.798; (24 h) 1.22.

`CN1CCN(c2ccc3[nH]c(-c4ccc5[nH]c(-c6ccc(O)cc6)nc5c4)nc3c2)CC1`: the larval motility (2 h) is 0.732 and the larval motility (24 h) is 1.11.

As for `O=C(O)c1cc(-c2ccc(Br)cc2)nc2ccc(Cl)cc12`, the larval motility runs as follows: (2 h) 1.05; (24 h) 0.76.

Turning to `O=C(O)CSc1cc(NS(=O)(=O)c2cccc3cccnc23)c2ccccc2c1O`, the larval motility is, setting by setting: (2 h) 0.969; (24 h) 0.675.

For `Nc1nc(-c2ccccc2)nc2c1ncn2[C@@H]1O[C@H](COS(=O)(=O)NC(=O)c2ccccc2O)[C@@H](O)[C@H]1O`, the larval motility is, setting by setting: (2 h) 0.842; (24 h) 1.04.

Take `CC(C)(C)NC(=O)N[C@H](C(=O)N1C[C@H]2[C@@H]([C@H]1C(=O)NC(CC1CCC1)C(=O)C(N)=O)C2(C)C)C(C)(C)C` (stereo not given in full): the larval motility is 0.758 (2 h) and 0.813 (24 h).

As for `CC(C)Cn1c(=O)n(C)c(=O)c2c(-c3cncn3C)n(Cc3cccc4ccccc34)nc21`, the larval motility is 0.612 (2 h) and 0.874 (24 h).

Turning to `O=P(O)(O)C(CCCc1cccc(Oc2ccccc2)c1)S(=O)(=O)O` (stereo not given), the larval motility (2 h) was 0.663 and the larval motility (24 h) is 0.88.

Take `Cc1[nH]c2ccccc2c1CC(=O)N[C@@H](Cc1ccccc1)C(=O)N(C)c1ccccc1`: the larval motility by setting is: (2 h) 0.963; (24 h) 1.03.

For the molecule `CN(C)CC(=O)Nc1ccc2[nH]c(=O)c3ccccc3c2c1`, the larval motility runs as follows: (2 h) 0.338 (active); (24 h) 0.463.

For `Cc1onc(-c2ccccc2)c1-c1ccc(S(N)(=O)=O)cc1`, the larval motility (2 h) is 0.513 and the larval motility (24 h) was 0.435.

Turning to `CC(N)C12CC3CC(CC(C3)C1)C2` (stereo not given), the larval motility is, setting by setting: (2 h) 1.14; (24 h) 0.773.

Consider `CCCCC(CC)CNC(=N)NC(=N)NCCCCCCNC(=N)NC(=N)NCC(CC)CCCC` (stereo not given), for which the larval motility by setting is: (2 h) 0.646; (24 h) 1.07.

With `O=C(N[C@H](Cc1cccc2ccccc12)C(=O)NCCc1c[nH]cn1)C1Cc2ccccc2C1`, the larval motility by setting is: (2 h) 0.819; (24 h) 0.952.

In the case of `O=C(Nc1cccc(C2=NCCN2)c1)c1ccc(-c2ccc(C(=O)Nc3cccc(C4=NCCN4)c3)cc2)cc1`, the larval motility is, setting by setting: (2 h) 0.648; (24 h) 0.961.

As for `C(=C\c1nc2ccccc2[nH]1)/c1ccc2c(c1)OCO2`, the larval motility was 0.765 (2 h) and 1.01 (24 h).

With `NC1C2CC3CC(C2)CC1C3` (stereo not given), the larval motility reads like this: (2 h) 0.973; (24 h) 1.31.

With `O=C(NN1C(=O)[C@@H]2C3C=CC([C@H]4C[C@@H]34)[C@@H]2C1=O)c1ccc(C(F)(F)F)cc1`, the larval motility reads like this: (2 h) 0.844; (24 h) 0.599.

With `Oc1c(C(Nc2ccccn2)c2ccccc2)ccc2cccnc12` (stereo not given), the larval motility (2 h) is 0.721 and the larval motility (24 h) is 1.07.

In the case of `Cc1cc(NS(=O)(=O)c2ccc(-c3ccc(F)cc3F)cc2)no1`, the larval motility runs as follows: (2 h) 0.769; (24 h) 0.77.

`CC1CCc2c(N3CCC(O)CC3)c(F)cc3c(=O)c(C(=O)O)cn1c23` (stereo not given): the larval motility (2 h) is 1.3 and the larval motility (24 h) was 0.744.

For the molecule `NC(=S)N/N=C/c1ncccc1N`, the larval motility is, setting by setting: (2 h) 0.987; (24 h) 0.773.

`CCc1cc(O)c(Oc2cccnc2N)cc1F`: the larval motility is 1.72 (2 h) and 1.42 (24 h).

Regarding `Cc1nc(Nc2ccc(F)cc2)nc(N2CCc3ccccc3C2C)c1C` (stereo not given), the larval motility is 0.774 (2 h) and 0.644 (24 h).

As for `CNCC(=O)OCc1cccnc1N(C)C(=O)OC(C)[n+]1cnn(C[C@](O)(c2cc(F)ccc2F)[C@@H](C)c2nc(-c3ccc(C#N)cc3)cs2)c1` (stereo not given in full), the larval motility was 1.02 (2 h) and 0.736 (24 h).
